The panel holds about 83,000 compounds, 20% with a hit somewhere; the sample as a whole holds those more often.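 Single-concentration screen, 48 h exposure, 96-well plates. Endpoint: percent growth. Below 10 = active.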 Unmarked numbers belong to inactive results. Active and inactive are the calls of the source.
Legend:
Experiment in all cases: NCI-60 one-dose screen, 48 h (100 = growth as untreated, 0 = no growth, -100 = all killed)
Details in all cases: 10 µM unless noted
[1] = tested on: SK-MEL-2 melanoma
[2] = tested on: EKVX NSCLC
[3] = tested on: SN12C renal
[4] = tested on: UO-31 renal
[5] = tested on: TK-10 renal
[6] = tested on: ACHN renal
[7] = tested on: CAKI-1 renal
[8] = tested on: A498 renal
[9] = tested on: CCRF-CEM leukemia
[10] = tested on: MOLT-4 leukemia

Structure (SMILES) | growth [1] | growth [2] | growth [3] | growth [4] | growth [5] | growth [6] | growth [7] | growth [8] | growth [9] | growth [10]
O=C(Nc1ccccc1)c1sc(-c2ccccc2)cc1O | 105% | 86.7% | 105% | 86.5% | 118% | 93.1% | 90.6% | 94.6% | 96.7% | 95.2%
CCNc1nc(-c2ccc(F)cc2)c(C#N)c(=O)n1C | 77.8% | 29.1% | 69.1% | 41.2% | 34% | 52.5% | 53.3% | -9.07% (active) | 85.9% | 71.6%
COc1cc2c3c(n(CCCCNCCCn4c5c(c6cc(OC)c(OC)cc6c4=O)C(=O)c4cc6c(cc4-5)OCO6)c(=O)c2cc1OC)-c1cc2c(cc1C3=O)OCO2 | 114% | 90.3% | 102% | 84.1% | 100% | 95% | 93.3% | 103% | 101% | 96.5%
COc1ccc(Nc2ncc(C(N)=O)c(NCCCNC(=O)C3CCC3)n2)cc1 | 51.8% | 96.2% | 30.9% | 2.37% (active) | 34.4% | 44.9% | 34.7% | 105% | 43.7% | 38.7%
CCN(CC)CCNC(=O)c1ccc(-c2nc3ccc4[nH]ncc4c3c3c2CCCC3)cc1 | 60.5% | 51% | 70.9% | 40.3% | 47.7% | 24.7% | 9.09% (active) | 16.9% | 47% | 50%
COC1=CC(c2ccc[nH]2)=N/C1=C\c1[nH]c(C)c(CC(=O)OCc2ccccc2)c1C | -38.6% (active) | 5.59% (active) | 6.3% (active) | -69% (active) | 4.1% (active) | -9.81% (active) | 0.261% (active) | -11.9% (active) | 4.82% (active) | 2.34% (active)
O=C(Nc1cccnc1Nc1ccc(Cl)cc1)c1cn(Cc2ccc(F)cc2)nn1 | 102% | 92.6% | 95.9% | 70.9% | 96.9% | 101% | 93.1% | 88.6% | 98.6% | 106%
C/C(=N\Nc1nc(C)cs1)c1cc2ccccc2o1 | 104% | 56.3% | 91.8% | 55.4% | 134% | 86.6% | 75.9% | 99.9% | 79.1% | 85.9%
O=C(N/N=C/c1ccc(O)cc1O)c1ccc(Nc2ccnc(C(F)(F)F)c2)cc1 | 73.3% | 41.4% | 38.5% | 46.1% | 63.3% | 37.9% | 34.9% | 74.7% | 29.1% | 73.7%
Cn1cc(-c2ccc3cc(-c4ccc(CC(=O)Nc5cc(C(C)(C)C)on5)cc4)cnc3c2)cn1 | 18.9% | 38.8% | 16.7% | 9.45% (active) | 43.9% | -23% (active) | 12.8% | -4.2% (active) | 3.44% (active) | 4.87% (active)
O=C(c1ccc(Cl)cc1Cl)N1c2ccccc2Sc2ccccc21 | 88.7% | 75.7% | 66.9% | 65.3% | 73.3% | 60.7% | 50.5% | 68.9% | 57.2% | 26.4%
C/C(C=O)=C\c1ccc2c(c1)OCO2 | 109% | 102% | 110% | 102% | 90.7% | 113% | 107% | 68% | -5.12% (active) | 116%
COc1cc(-c2nc(SCCC(C)C)nc(N3CCOCC3)c2C#N)cc(OC)c1OC | 116% | 100% | 54.9% | 73.9% | 46.5% | 101% | 76.2% | 108% | 78.8% | 89.2%
OC(c1ccccc1)(c1ccccc1)c1ccccc1-c1ccccc1 | 103% | 115% | 89% | 78.5% | 89.8% | 99% | 84.2% | 81.5% | 92.9% | 84%
CC(C)c1ccc(C(=O)Nc2sc3cc(O)ccc3c2C#N)cc1 | 47.6% | 52.9% | 34.2% | 25.1% | 63.4% | 47.3% | 39.6% | -0.765% (active) | 12.3% | 18.3%
CCOC(=O)c1c(C)nc2c(c1N)CC(=O)N2Cc1cc(OC)c(OC)c(OC)c1 | 27% | 51.6% | 74% | 62.2% | 54.8% | 64.9% | 50.6% | 35.8% | 78.2% | 52.1%
C/C(=N\O)C(=O)NCCCCCC(=O)Nc1ccccc1 | 110% | 98.2% | 98.5% | 90.3% | 89.6% | 109% | 91.9% | 90.2% | 101% | 101%
COc1ccc(Cc2cnc(NC(=O)c3sc4ccccc4c3Cl)s2)cc1 | 43.9% | 40.8% | 28.7% | 48.4% | 63.1% | 41.3% | 41.9% | 21.3% | 21% | 14.8%
COc1ccc(-c2cc(C(=O)N3N=C(c4ccc(N)cc4)CC3c3ccccc3)c3ccccc3n2)cc1 (stereo not given) | 39.8% | 70.8% | 51.7% | 45.5% | 58.4% | 37.6% | 24.5% | 29.1% | 25.6% | 35.2%
Nc1ccc([N+](=O)[O-])cc1N=C/C=C/c1ccccc1 | 43.5% | 97.5% | 50.6% | 43.3% | 79.8% | 81.7% | 73.1% | 79.3% | 18.3% | 14.8%
N#C/C(=C\c1ccc(-c2ccc(Cl)cc2)o1)c1ccc(Cl)cc1 | 96.5% | 49.5% | 30% | -11.6% (active) | 14.6% | -20.1% (active) | 38.4% | 82.5% | 66.6% | 85.6%
O=C(N/N=C/c1ccc([N+](=O)[O-])cc1)c1ccc2nc(-c3ccc(Cl)cc3)[nH]c2c1 | 66.7% | 49% | 19.6% | 42.6% | 89.8% | 32.3% | 42.7% | -0.501% (active) | 9.87% (active) | 4.24% (active)
